Experimental data: PubChem BioAssay AID1159580 (chemical genetic matrix, 2015)
About 2,000 (36%) of roughly 5,500 compounds were called active. Roughly 18% stayed inconclusive and do not appear here. No stated cut-off is given here; in the data, active means normalized growth mostly below about 0.91 (no sharp cut-off); inconclusive means no clear call, values can overlap the other calls; inactive means mostly above about 0.92. The list shows a part of the results.

Assay: chemical genetic growth profiling, strain panel (AID 1159580);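 further: tested at 20 µM; growth read once vehicle control cultures reached saturation at 30 °C; 1 = growth at the plate median or of vehicle wells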
Details: growth OD

Measured: normalized growth

Cc1cc(=O)oc2c(O)c(O)ccc12
inactive: S. cerevisiae deletion strains, locus YJR043C, strain POL32, stronger effect = lower value 1 | S. cerevisiae deletion strains, locus YJR066W, strain TOR1, stronger effect = lower value 0.94 | S. cerevisiae deletion strains, locus YJR075W, strain HOC1, stronger effect = lower value 1.02 | S. cerevisiae deletion strains, locus YKL009W, strain mrt4, stronger effect = lower value 0.979 | S. cerevisiae deletion strains, locus YKL068W, stronger effect = lower value 1 | S. cerevisiae deletion strains, locus YKL085W, strain MDH1 (second series), stronger effect = lower value 0.99 | S. cerevisiae deletion strains, locus YKL085W, strain MDH1, stronger effect = lower value 0.99 | S. cerevisiae deletion strains, locus YKL160W, strain elf1, stronger effect = lower value 0.992 | S. cerevisiae deletion strains, locus YKR001C, strain vps1, stronger effect = lower value 0.99 | S. cerevisiae deletion strains, locus YKR026C, strain gcn3, stronger effect = lower value 0.963 | S. cerevisiae deletion strains, locus YKR091W, strain srl3, stronger effect = lower value 0.974 | S. cerevisiae deletion strains, locus YLL001W, strain dnm1, stronger effect = lower value 0.956 | S. cerevisiae deletion strains, locus YLL026W, stronger effect = lower value 0.975 | S. cerevisiae deletion strains, locus YLL041C, strain sdh2, stronger effect = lower value 0.993 | S. cerevisiae deletion strains, locus YLR027C, strain aat2, stronger effect = lower value 0.968 | S. cerevisiae deletion strains, locus YLR039C, strain RIC1, stronger effect = lower value 0.953 | S. cerevisiae deletion strains, locus YLR058C, strain SHM2, stronger effect = lower value 1.02 | S. cerevisiae deletion strains, locus YLR102C, strain apc9, stronger effect = lower value 1.01 | S. cerevisiae deletion strains, locus YLR113W, strain HOG1, stronger effect = lower value 0.981 | S. cerevisiae deletion strains, locus YLR221C, strain rsa3, stronger effect = lower value 0.995 | S. cerevisiae deletion strains, locus YLR258W, strain gsy2, stronger effect = lower value 0.986 | S. cerevisiae deletion strains, locus YLR262C, strain YPT6 (second series), stronger effect = lower value 0.93 | S. cerevisiae deletion strains, locus YLR262C, strain YPT6, stronger effect = lower value 0.923 | S. cerevisiae deletion strains, locus YLR268W, strain sec22, stronger effect = lower value 0.992 | S. cerevisiae deletion strains, locus YLR320W, strain mms22, stronger effect = lower value 0.993 | S. cerevisiae deletion strains, locus YLR330W, strain CHS5, stronger effect = lower value 1.02 | S. cerevisiae deletion strains, locus YLR342W, strain FKS1 (second series), stronger effect = lower value 0.996 | S. cerevisiae deletion strains, locus YLR342W, strain FKS1, stronger effect = lower value 0.971 | S. cerevisiae deletion strains, locus YLR357W, strain rsc2, stronger effect = lower value 0.952 | S. cerevisiae deletion strains, locus YLR370C, strain arc18, stronger effect = lower value 0.958 | S. cerevisiae deletion strains, locus YLR371W, strain rom2, stronger effect = lower value 1 | S. cerevisiae deletion strains, locus YLR384C, strain iki3, stronger effect = lower value 0.954 | S. cerevisiae deletion strains, locus YLR418C, strain cdc73, stronger effect = lower value 1.03 | S. cerevisiae deletion strains, locus YML016C, strain PPZ1, stronger effect = lower value 1.01 | S. cerevisiae deletion strains, locus YML032C, strain rad52, stronger effect = lower value 0.997 | S. cerevisiae deletion strains, locus YML120C, strain ndi1, stronger effect = lower value 0.974 | S. cerevisiae deletion strains, locus YML124C, strain tub3, stronger effect = lower value 1 | S. cerevisiae deletion strains, locus YMR058W, strain fet3, stronger effect = lower value 0.964 | S. cerevisiae deletion strains, locus YMR078C, strain ctf18, stronger effect = lower value 0.976 | S. cerevisiae deletion strains, locus YMR125W, strain sto1, stronger effect = lower value 0.944 | S. cerevisiae deletion strains, locus YMR129W, stronger effect = lower value 0.976 | S. cerevisiae deletion strains, locus YMR205C, strain PFK2, stronger effect = lower value 0.96 | S. cerevisiae deletion strains, locus YMR223W, strain ubp8, stronger effect = lower value 1.02 | S. cerevisiae deletion strains, locus YMR231W, strain pep5, stronger effect = lower value 0.967 | S. cerevisiae deletion strains, locus YMR263W, strain SAP30, stronger effect = lower value 1 | S. cerevisiae deletion strains, locus YMR307W, strain GAS1, stronger effect = lower value 0.965 | S. cerevisiae deletion strains, locus YNL067W, strain RPL9B, stronger effect = lower value 1.01 | S. cerevisiae deletion strains, locus YNL071W, strain lat1, stronger effect = lower value 0.983 | S. cerevisiae deletion strains, locus YNL153C, strain GIM3, stronger effect = lower value 1 | S. cerevisiae deletion strains, locus YNL183C, strain NPR1, stronger effect = lower value 0.931 | S. cerevisiae deletion strains, locus YNL209W, strain ssb2, stronger effect = lower value 0.977 | S. cerevisiae deletion strains, locus YNL233W, strain BNI4, stronger effect = lower value 1.01 | S. cerevisiae deletion strains, locus YNL248C, strain rpa49, stronger effect = lower value 1.01 | S. cerevisiae deletion strains, locus YNL250W, strain rad50, stronger effect = lower value 0.991 | S. cerevisiae deletion strains, locus YNL271C, strain bni1, stronger effect = lower value 1.01 | S. cerevisiae deletion strains, locus YNL298W, strain CLA4, stronger effect = lower value 0.991 | S. cerevisiae deletion strains, locus YNL307C, strain MCK1, stronger effect = lower value 1.03 | S. cerevisiae deletion strains, locus YNL322C, strain KRE1 (second series), stronger effect = lower value 0.968 | S. cerevisiae deletion strains, locus YNR049C, strain mso1, stronger effect = lower value 0.959 | S. cerevisiae deletion strains, locus YNR052C, strain pop2, stronger effect = lower value 0.984 | S. cerevisiae deletion strains, locus YOL006C, strain TOP1, stronger effect = lower value 1.14 | S. cerevisiae deletion strains, locus YOL012C, strain htz1 0.856 | S. cerevisiae deletion strains, locus YOL147C, strain pex11, stronger effect = lower value 1.01 | S. cerevisiae deletion strains, locus YOR001W, strain rrp6, stronger effect = lower value 0.988 | S. cerevisiae deletion strains, locus YOR061W, strain CKA2, stronger effect = lower value 0.999 | S. cerevisiae deletion strains, locus YOR069W, strain VPS5, stronger effect = lower value 1.01 | S. cerevisiae deletion strains, locus YOR070C, strain gyp1, stronger effect = lower value 0.975 | S. cerevisiae deletion strains, locus YOR080W, strain dia2, stronger effect = lower value 0.984 | S. cerevisiae deletion strains, locus YOR083W, strain WHI5, stronger effect = lower value 1 | S. cerevisiae deletion strains, locus YOR106W, strain vam3, stronger effect = lower value 0.926 | S. cerevisiae deletion strains, locus YOR136W, strain idh2, stronger effect = lower value 1.01 | S. cerevisiae deletion strains, locus YOR144C, strain elg1, stronger effect = lower value 0.993 | S. cerevisiae deletion strains, locus YOR184W, strain ser1, stronger effect = lower value 1.01 | S. cerevisiae deletion strains, locus YOR231W, strain MKK1, stronger effect = lower value 0.983 | S. cerevisiae deletion strains, locus YOR265W, strain rbl2, stronger effect = lower value 0.991 | S. cerevisiae deletion strains, locus YOR270C, strain vph1, stronger effect = lower value 0.864 | S. cerevisiae deletion strains, locus YOR290C, strain snf2, stronger effect = lower value 0.962 | S. cerevisiae deletion strains, locus YOR316C, strain cot1, stronger effect = lower value 1 | S. cerevisiae deletion strains, locus YPL051W, strain arl3, stronger effect = lower value 0.995 | S. cerevisiae deletion strains, locus YPL078C, strain atp4, stronger effect = lower value 0.981 | S. cerevisiae deletion strains, locus YPL106C, strain sse1, stronger effect = lower value 0.906 | S. cerevisiae deletion strains, locus YPL240C, strain hsp82, stronger effect = lower value 0.999 | S. cerevisiae deletion strains, locus YPL256C, strain CLN2, stronger effect = lower value 0.971 | S. cerevisiae deletion strains, locus YPR119W, strain clb2, stronger effect = lower value 0.985 | S. cerevisiae deletion strains, locus YPR141C, strain kar3, stronger effect = lower value 1 | S. cerevisiae deletion strains, locus YPR163C, strain tif3, stronger effect = lower value 0.99 | S. cerevisiae deletion strains, locus YPR167C, strain met16, stronger effect = lower value 1.02 | S. cerevisiae deletion strains, strain wtn01, stronger effect = lower value 0.997 | S. cerevisiae strains, strain wild type, stronger effect = lower value 1
